Only some compounds are listed: those with a hit (about 1% of all), similar ones and a draw of the others.
IP6K1 inh = Primary qHTS assay for small molecule inhibitors of Inositol hexaphosphate kinase 1 (IP6K1); 140,000 tested, 0.81% active; IP6K1 kinase, ADP-Glo luminescence, 2 h; stronger effect = lower value; AID 1645851, 2021; activity change, % (series mostly up to about 58 µM); in the data active = activity change below about -25%; also: % is scaled to controls: 0 for no effect and ±100 for the full control effect
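ADP-Glo luminescence measures ADP made by human IP6K1 during a 2 h RT reaction with ATP/IP6 (mix at 1.3 mM/130 uM); top library doses 57.5 and 19.1 uM final.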
GPT2 inh = Primary qHTS assay for inhibitors of Glutamate pyruvate transaminase 2 (GPT2); Alanine aminotransferase 2 (Homo sapiens), Q8TD30; Recombinant GPT2, coupled pyruvate oxidase/HRP Amplex Red fluorescence; Potency, µM (series often up to 57.7 µM), for the others: top-dose activity change, negative = inhibition, usual class: inhibitors; 100,000 tested, 0.25% active; AID 1671188, 2021; also: potency is read from the fitted curve at half-maximal effect; % is scaled to controls: 0 for no effect and ±100 for the full control effect; nearly all actives have a fitted effect of over 60% in size
Target sequence (Q8TD30 whole entry, looked up): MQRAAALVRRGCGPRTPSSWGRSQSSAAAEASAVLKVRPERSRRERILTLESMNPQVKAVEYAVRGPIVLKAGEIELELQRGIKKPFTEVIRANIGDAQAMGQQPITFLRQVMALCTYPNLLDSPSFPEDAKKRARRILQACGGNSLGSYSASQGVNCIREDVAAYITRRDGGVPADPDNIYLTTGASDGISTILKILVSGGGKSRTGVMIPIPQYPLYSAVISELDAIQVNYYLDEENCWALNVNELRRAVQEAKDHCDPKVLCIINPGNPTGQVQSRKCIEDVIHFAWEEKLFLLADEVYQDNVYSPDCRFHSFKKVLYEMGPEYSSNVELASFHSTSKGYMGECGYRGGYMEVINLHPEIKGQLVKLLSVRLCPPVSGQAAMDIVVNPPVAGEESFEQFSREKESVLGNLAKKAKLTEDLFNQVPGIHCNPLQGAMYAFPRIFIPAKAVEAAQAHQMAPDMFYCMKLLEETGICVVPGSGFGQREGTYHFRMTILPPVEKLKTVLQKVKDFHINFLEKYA
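Fluorescence read-out: pyruvate from GPT2 turnover coupled to pyruvate oxidase, HRP and Amplex Red (0.2mM ThPP, 0.2U/mL PO and HRP, 50uM Amplex final). Substrates 250uM a-KG, 2mM L-alanine; enzyme 10ng/uL; 30 min RT.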
HEK293 viab = GF-AFC viability counterscreen for inhibitors of alpha-synuclein gene (SNCA) expression; HEK-293-SNCA-luc viability, GF-AFC fluorescence, 24 h; Potency, µM (highest dose often 57.1 µM), for the others: at the top dose activity change, negative = cytotoxicity, usual class: cytotoxic; 150,000 tested, 0.12% active; AID 1671193, 2021;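 also: potency is read from the fitted curve at half-maximal effect; 0% = DMSO-treated cells and -100% = medium-only wells without cells; nearly all actives have a fitted effect of over 30% in size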
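HEK-293-SNCA-luc cells (1500/well) plated 24 h, then exposed 24 h to a dilution series; GF-AFC added 30 min at 37C, fluorescence 405/540 nm; normalised to medium-only and DMSO wells, Hill fit.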
SNCA expr inh = Primary qHTS assay for inhibitors of alpha-synuclein gene (SNCA) expression; 140,000 tested, 0.17% active; Potency, µM (top dose mostly 57.2 µM), for the others: at the top dose activity change, negative = inhibition, usual class: inhibitors; AID 1671194, 2021; HEK-293 SNCA-luciferase knock-in, luminescence, 24 h;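 also: potency is read from the fitted curve at half-maximal effect; plate controls were DMSO cells for no effect and cell-free wells for full effect; nearly all actives have a fitted effect of over 45% in size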
IP6K1 inh cnf = Confirmatory qHTS assay for small molecule inhibitors of Inositol hexaphosphate kinase 1 (IP6K1); shares compounds with IP6K1 inh; recombinant IP6K1 kinase, ADP-Glo luminescence, 2 h; Potency, µM (series often up to 49 µM), for inactives: at the highest dose activity change, negative = inhibition, usual class: inhibitors; 1,200 tested, 13% active; AID 1645852, 2021; also: potency is read from the fitted curve at half-maximal effect; % is scaled to controls: 0 for no effect and ±100 for the full control effect; nearly all actives have a fitted effect of over 65% in size
GPT2 conf = Confirmatory qHTS assay for inhibitors of Glutamate pyruvate transaminase 2 (GPT2); shares compounds with GPT2 inh; GPT2 enzyme, coupled Amplex Red pyruvate fluorescence; Potency, µM, usual class: inhibitors; 95 tested, 90% active; AID 1671187, 2021
Numbers without * were called inactive; i = inactive; ? = inconclusive; . = not tested or not shown; ! = not active in a repeat; [ ] = remark or other dose. Unless noted, calls follow the shape of the dose curve; as a rule, active = well fitted curve in the direction sought with a large enough effect; inconclusive = small, poorly fitted or top-dose-only effect, or another doubt; inactive = no such curve, though single readings can be large; an effect the other way counts as inactive or inconclusive.

SMILES	IP6K1 inh	GPT2 inh	HEK293 viab	SNCA expr inh	IP6K1 inh cnf	others
O=C(Nc1ccc(I)cc1)c1cc(-c2ccc[nH]2)n[nH]1	-9.5	i	-8.9%	75.0%	?
Cc1ccc(C)c(OCC(=O)c2ccc3c(c2)N(CCCC(=O)NCC2CC2)C(=O)CO3)c1	15.5	i	?	-10.8%	.
O=C(c1ccccc1)N1Cc2[nH]cnc2C[C@H]1c1nc(-c2ccc(Cl)cc2)no1	-38.7*	i	-18.7%[87.6 µM]	?	?
COc1cccc(NC(=O)CN2CCCN(S(=O)(=O)c3ccc(Br)cc3)CC2)c1	-19.2	.	-21.9%	53.6%	.
O=C(Nc1cccc(OC(F)(F)F)c1)c1cc(-c2ccc[nH]2)n[nH]1	6.2	i	-4.7%	-24.5%	?
O=C(C1CCCN([S+](=O)([O-])c2cccc(C(F)(F)F)c2)C1)N1CCCC(c2nc3ccncc3[nH]2)C1 (centres undefined)	10.4	-5.1%	-24.3%	?	.
CCCNc1cc(N2CCC(CCC(=O)Nc3ccc4c(c3)OCCO4)CC2)ncn1	15.8	i	-0.3%	?	.
CCN1C(C(=O)c2ccccc2)=C(OC(=O)C(C)C)c2ccccc2S1(=O)=O	-3.5	.	-24.8%	?	.
CCC1(C)Cc2c(sc3nc(SC)n(-c4ccc(C)cc4)c(=O)c23)CO1 (centres undefined)	-50.1*	.	10.5%	5.6%	21.9%
O=S(=O)(O)c1ccc2cc(N=Nc3cc(S(=O)(=O)O)c4cccnc4c3O)ccc2c1	-51.9*	2.2%	?	?	?
CN(C)c1ccc(Nc2nc(N)n(C(=O)c3c(F)cccc3F)n2)cc1	-51.0*	3.16µM*	-21.0%	55.4%	10.3µM*	GPT2 conf=1.22*
Cc1cccc(-c2nc3c4ccccc4nc(NCc4ccccc4Cl)n3n2)c1	-27.2*	.	4.0%	90.3%	-25.6%
CCOCCCNC(=O)c1ccc2c(c1)NC(=O)C(CS(=O)(=O)Cc1ccc(F)cc1Cl)N2 (centres undefined)	-42.8*	.	4.8%	4.1%	9.3%
Cc1ccccc1CN1CCc2c(n(Cc3ccccc3)n(-c3ccccc3)c2=O)C1	5.7	-5.8%[88.5 µM]	-18.6%[87.6 µM]	-6.7%[87.6 µM]	.
COc1ccccc1-c1cnc(Nc2ccc3c(c2)OCCO3)c2c1CCO2	-25.7*	-21.6%[88.5 µM]	-12.7%[87.6 µM]	128.1%[87.6 µM]	-17.4%
Cc1ccccc1-c1nccn2c(C3CN(C(=O)c4cc5ccccc5[nH]4)C3)ncc12	0.3	-12.7%[88.5 µM]	-27.4%[87.6 µM]	-28.6%[87.6 µM]	.
CC(C)Nc1cc(-c2c[nH]c(C(=O)N[C@H](CO)c3cccc(Cl)c3)c2)c(Cl)cn1	-19.2	0.4%	-22.3%	?	.
Fc1ccc(Nc2nc(-c3cccc(Cl)c3)c3c(n2)-c2ccccc2OC3)c(F)c1	-27.0*	.	4.8%	4.9%	-7.4%
c1cncc(Cc2noc(C3CN(Cc4ccsc4)C3)n2)c1	-6.3	-23.7%	-20.3%	11.5%	.
CCc1ccccc1NC(=O)CN1C(=O)CCSc2ccc(S(=O)(=O)N3CCCC3)cc21	-31.1*	.	-3.1%	-6.3%	-15.6%
COCCCNc1nc(NCc2cccc(Cl)c2)c2cnn(C)c2n1	-31.7*	.	-15.5%	-29.2%	?
Fc1ccccc1CNCc1ccc(-c2ccnc3[nH]ccc23)cc1	-42.2*	4.8%	7.4%	.	?
C=CCN1CCc2c(cc(O)c(O)c2Cl)C(c2ccccc2)C1 (centres undefined)	.	?	-25.0%	1.0%	.
Cc1oc2ncnc(N3CCOCC3)c2c1C(=O)N1CCN(c2cccc(C(F)(F)F)c2)CC1	-16.5	.	12.3%	11.9%	.
Cc1ccc(-c2noc(CNC(=O)c3ccccc3)n2)cc1	-31.5*	.	-8.5%	30.2%	?
SMILES	IP6K1 inh	GPT2 inh	HEK293 viab	SNCA expr inh	IP6K1 inh cnf	others
O=C(CCc1ccc(O)cc1)c1c(O)cc(O)cc1O	.	6.85µM*!	-0.8%	-7.0%	5.17µM*
Cc1c(Cn2c(C)nc3c(C(=O)O)cc(N4CCOCC4)cc32)cccc1C(F)(F)F	-7.5	i	6.6%	-15.4%	-12.1%
CN1CCN(Cc2ccc(CC3CCN(C(=O)c4ccc5cc[nH]c5c4)CC3)cc2)CC1	11.4	i	0.6%	-0.6%	.
COc1ccc(-c2cc(C(=O)Oc3cccc(C)c3)c3cc(C)ccc3n2)cc1	-29.6*	.	10.9%	-5.4%	-15.4%
O=C(NCCc1ccccc1)C1CCCN(c2nccc(Nc3ccccc3F)n2)C1 (centres undefined)	8.6	i	-13.4%[12.5 µM]	?	.
Cc1ccc(C(=O)NC2CCCN(c3ccc4nnc(C5CC5)n4n3)C2)cc1 (centres undefined)	-4.6	.	.	.	.
CN(C)c1ccc(CN2CCC(c3nc4ccncc4[nH]3)C2)cc1 (centres undefined)	12.4	-26.3%	-9.4%[87.6 µM]	23.4%[87.6 µM]	.
Cc1c(Cl)cccc1NC(=O)CSc1nc(=O)[nH]c2c1CCCC2	-26.9*	.	-1.5%	-4.5%	-16.0%
Cc1cnc(Nc2ccc(F)cc2Cl)nc1-c1c[nH]c(C(=O)NC(CO)c2cccc(Cl)c2)c1 (centres undefined)	-42.1*	7.08µM*	-26.8%	.	9.2µM*	GPT2 conf=3.43*
CN(C)c1cccc(C(=O)N2CCCN(c3cc(-c4ccc(F)cc4)[nH]n3)CC2)c1	20.3	2.4%	-2.6%	154.7%	.
CCCOc1ccc(-c2nc3ccc(Br)cc3c(=O)o2)cc1	-15.9	.	24.4%	59.8%	.
COc1ccc(NC(=O)c2cc(-c3ccc[nH]3)n[nH]2)cc1OC	-2.1	i	-25.3%	-16.4%	.
NS(=O)(=O)c1ccc(Nc2nc(OCC3CCCCC3)c3[nH]cnc3n2)cc1	-46.7*	i	?	10.6%	4.11µM*
Cc1ccc(CSc2ncc(Cl)c(C(=O)Oc3ccc(F)cc3)n2)cc1	-25.2*	.	-0.7%	-6.7%	13.4%
COC[C@@]12CN(c3ccccn3)C[C@@H]1C(C)(C)COc1ccc(OC)cc12	0.4	.	.	.	.
Cn1ncc2c(C(=O)NCc3ccc(C(F)(F)F)cc3)cc(-c3ccccc3F)nc21	17.3	.	.	.	.
O=C(Nc1noc2ccccc12)c1c(F)cccc1F	-31.3*	.	1.7%	?	?
COc1cccc(C(=O)N2CCCC(C(=O)N3CCC(N4Cc5cccn5C4=O)CC3)C2)c1 (centres undefined)	-10.9	i	-13.9%	14.5%	.
CCCN(CCC)CCCNC(=O)Cn1cnc2sc(C)c(S(=O)(=O)N3CCC(C)CC3)c2c1=O	26.9	.	-4.2%	-10.1%	.
CCCC(=O)c1ccc(OC(=O)c2c(-c3ccccc3Cl)noc2C)cc1	-34.9*	.	2.9%	3.8%	-11.7%

Screens deposited in PubChem BioAssay by National Center for Advancing Translational Sciences (NCATS).
